Source: PubChem (several laboratories)
E coli growth-1 = bacterial growth inhibition, counter-screen for AddAB inhibitors; 0.27% of 330,000 active; E. coli V3065 growth, OD600 absorbance, 18 h; inhibition, % at 11.9 µM; AID 449728;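 active = inhibition above the campaign's mean inhibition across all tested compounds plus 3 SD, cut at about 9.9% in these data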;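 note: uninfected addAB+ strain grown without phage in ampicillin broth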
AddAB inh = less growth of phage-infected E. coli with AddAB. inhibition, % at 11.9 µM. E. coli expressing H. pylori AddAB, absorbance growth. 0.29% of 330,000 active. AID 435030; in the data active = inhibition above about 12%
Tat transport = inhibitors of E. coli Tat protein transport | E. coli MC4100 TorA-mCherry Tat export, fluorescence | inhibition, % at 10 µM | 0.036% of 340,000 active;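 active = mean replicate inhibition at least 50% and at least half of replicates individually reaching 50%; inconclusive = only one of the two criteria met; inactive = neither criterion met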;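 note: exported cargo escapes ClpAP degradation while cytoplasmic cargo is degraded and loses fluorescence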
phage Ecoli inh = E. coli growth loss with phage present; inhibition, % at 11.9 µM; growth absorbance; 0.26% of 360,000 active; in the data active = inhibition above about 11%
E coli growth-2 = blocks Escherichia coli growth. 0.21% of 330,000 active. AID 1053175. OD600, 23 h; stronger effect = lower value. OD600 absorbance (no concentration beside the values);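 active = OD600 absorbance below the run mean of sample wells minus 3.6 SD, in any replicate, cut at about 0.56 in these data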
RecBCD conf = growth loss of phage-infected V66 E. coli, RecBCD confirmation screen; AID 651982; shares compounds with phage Ecoli inh; inhibition, % at 11.9 µM; E. coli V66 + T4 2- phage, growth OD; 45% of 890 active;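 active = mean inhibition over triplicates exceeding the hit threshold derived in the original primary screen, cut at about 11% in these data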
Ecoli viability = counter-screen for RecBCD inhibitors: inhibitors of bacterial viability. E. coli viability, absorbance (OD) growth. 29% of 890 active. shares compounds with phage Ecoli inh. inhibition, % at 11.9 µM; in the data active = inhibition above about 20%;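 note: E. coli strain V66 grown with compound alone and no phage infection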
AddAB counter = growth loss of phage-infected AddAB E. coli, RecBCD counter-screen | AID 651984 | E. coli expressing H. pylori AddAB + T4 phage, OD growth; gene 2 mutant T4, recBCD-deleted host | 45% of 890 active | shares compounds with phage Ecoli inh | inhibition, % at 11.9 µM;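 active = mean inhibition above the solvent-only control wells' mean plus 3 SD, cut at about 22% in these data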;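 note: higher means less bacterial growth from phage killing when AddAB is blocked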
Each line names hits and unclear results; the compound was inactive in the other large screens (follow-up assays come after a bar, where shown). Hits are enriched below; roughly 0.51% of the tested compounds scored in any of these assays.

CC(C)C[C@H](NC(=O)N1CCCCCC1)C(=O)O	phage Ecoli inh 55 | RecBCD conf inactive | Ecoli viability inactive | AddAB counter inactive
FC(F)(F)c1ccc(NC(=S)NCc2ccccc2)cc1	phage Ecoli inh 11.3 | RecBCD conf inactive | Ecoli viability inactive | AddAB counter inactive
Oc1ccc(/C=N/Nc2ccc(Cl)nn2)c(O)c1O	phage Ecoli inh 10.9 (no result: E coli growth-2) | RecBCD conf inactive | Ecoli viability inactive | AddAB counter 21.4
c1cncc(CNc2ccc3c(c2)OCO3)c1	none
N#Cc1c(Nc2ccccc2)[n+]([O-])c2ccc(Cl)cc2[n+]1[O-]	phage Ecoli inh 12.5 (no result: E coli growth-1, AddAB inh, E coli growth-2) | RecBCD conf 16.1 | Ecoli viability inactive | AddAB counter 49.4
COc1cc(OC)c(C=NNC(N)=S)cc1Br	none (no result: E coli growth-1, AddAB inh, Tat transport, phage Ecoli inh)
Cc1[nH]nc(C(=O)NN=Cc2ccccc2Cl)c1N=NN(C)C	phage Ecoli inh 14.0 (no result: E coli growth-1, AddAB inh, E coli growth-2) | RecBCD conf inactive | Ecoli viability inactive | AddAB counter 41.5
COc1ccc(NC(=C2CCCC2=O)C2CCCCC2)cc1	none (no result: E coli growth-1, AddAB inh, Tat transport, phage Ecoli inh)
CNC(=O)C(=O)NN=Cc1cccnc1	none (no result: E coli growth-1, AddAB inh, Tat transport, phage Ecoli inh)
Cc1ccc2c(c1)n([O-])c1c([n+]2=O)CCCC1	none
O=c1[nH]cnc2c1ncn2C1OC(CO)C(O)C1O (stereo not given)	none (no result: E coli growth-1, AddAB inh)
CC(=NN=Cc1ccccc1O)c1ccccc1O	none (no result: E coli growth-1, AddAB inh, Tat transport, phage Ecoli inh)
Nc1ccccc1SCc1cn2cccnc2n1	none
FC(F)(F)c1cccc(NC(=S)NCc2ccc(Cl)cc2)c1	phage Ecoli inh 13.3 | RecBCD conf inactive | Ecoli viability inactive | AddAB counter inactive
CCNC(=S)Nc1ccc(Cl)c(C(F)(F)F)c1	phage Ecoli inh 12.4 | RecBCD conf inactive | Ecoli viability inactive | AddAB counter inactive
Nc1nc(=O)n(C2CC(O)C(CO)O2)cc1Cl (stereo not given)	phage Ecoli inh 11.8 (no result: E coli growth-1, AddAB inh, Tat transport, E coli growth-2) | RecBCD conf inactive | Ecoli viability inactive | AddAB counter 38.1
COc1ccc(C(=O)NN=CC(C)c2ccccc2)cc1OC (stereo not given)	none (no result: E coli growth-1, AddAB inh, Tat transport, phage Ecoli inh)
CC1(C)S[C@@H]2[C@H](NC(=O)[C@H](N)c3ccccc3)C(=O)N2[C@H]1C(=O)OC1OC(=O)c2ccccc21 (stereo not given in full)	phage Ecoli inh 21.4 (no result: E coli growth-2) | RecBCD conf 29.5 | Ecoli viability 53.0 | AddAB counter inactive
COc1ccc(C(=O)NC(=S)NNC(=O)c2ccccc2C)cc1	none
Cn1nc(C(=O)NCC(=O)Nc2ccc(F)c(F)c2)ccc1=O	phage Ecoli inh 10.9 (no result: E coli growth-1, AddAB inh, Tat transport, E coli growth-2) | RecBCD conf inactive | Ecoli viability inactive | AddAB counter inactive
CCn1cc(C(=O)O)c(=O)c2cc(S(=O)(=O)N3CCCCCC3)ccc21	none
O=c1[nH]c(NN=Cc2ccccc2)nc2ccccc12	none (no result: E coli growth-1, AddAB inh, Tat transport, phage Ecoli inh)
O=C(NCCc1ccc(F)cc1)Nc1ccc([N+](=O)[O-])cc1	none (no result: E coli growth-1, AddAB inh)
N/C(=N\N=Cc1ccc(Br)cc1)NN=Cc1ccc(Br)cc1	none (no result: E coli growth-1, AddAB inh, Tat transport, phage Ecoli inh)
Cn1c(CS/C(N)=N/N=Cc2ccccc2)c(Br)c(=O)n1-c1ccccc1	none (no result: E coli growth-1, AddAB inh, Tat transport, phage Ecoli inh)
COc1ccc(Cc2c(N)nc(C)nc2N)cc1	none
Fc1ccccc1CNC(=S)Nc1cccc(C(F)(F)F)c1	phage Ecoli inh 10.9 | RecBCD conf inactive | Ecoli viability inactive | AddAB counter inactive
Nc1nc(=O)n(C2CC(O)C(CO)O2)cc1F (stereo not given)	Tat transport inconclusive, phage Ecoli inh 86.9 (no result: E coli growth-1, AddAB inh, E coli growth-2) | RecBCD conf 78.3 | Ecoli viability 77.5 | AddAB counter 89.7
Oc1cccc2ccc(Nc3ccccn3)nc12	E coli growth-1 18, phage Ecoli inh 12 | RecBCD conf inactive | Ecoli viability inactive | AddAB counter inactive
CN1CCSc2ccc(C(=O)Nc3ccc(Cl)cc3)cc21	phage Ecoli inh 100.2 (no result: E coli growth-2) | RecBCD conf inactive | Ecoli viability inactive | AddAB counter inactive
FC(F)Sc1ccc(NC(=S)NC(c2ccccc2)c2ccccc2)cc1	none
N#CC1=C(N)OC2=C(C(=O)CC(c3ccccc3)C2)C1c1ccoc1 (stereo not given)	none
COc1ccccc1NC(c1cccnc1)c1ccc2cccnc2c1O (stereo not given)	none
O=Nc1nc2ncccn2c1-c1ccccc1	phage Ecoli inh 14.8 (no result: E coli growth-1, AddAB inh, E coli growth-2) | RecBCD conf inactive | Ecoli viability inactive | AddAB counter 95.0
CC(NC(=O)Nc1nnc(C(F)(F)F)s1)(C(F)(F)F)C(F)(F)F	E coli growth-1 10.8, phage Ecoli inh 13.4 | RecBCD conf 14.7 | Ecoli viability inactive | AddAB counter inactive
O=C(C1=C(c2ccccc2)C(=O)c2ccccc2C1=O)c1ccccc1	phage Ecoli inh 11 (no result: E coli growth-1, AddAB inh) | RecBCD conf inactive | Ecoli viability inactive | AddAB counter inactive
CN1CCCCCC1=Nc1ccc([N+](=O)[O-])cc1	none
CCOC(=O)N1CCN(C(=O)c2cc3c(s2)-c2ccccc2OC3)CC1	none
CN1CCN(C(=O)/C=C/c2ccc([N+](=O)[O-])o2)CC1	phage Ecoli inh 17.4, E coli growth-2 0.427 (no result: E coli growth-1, AddAB inh) | RecBCD conf 12.4 | Ecoli viability inactive | AddAB counter 81.9
Nc1nnc(CC(=O)NN=Cc2cccc(OCCOc3ccccc3)c2)s1	none (no result: E coli growth-1, AddAB inh, Tat transport, phage Ecoli inh)
CCCOc1ccc(CNC(=O)c2ccc3nc(N4CCOCC4)sc3c2)cc1	phage Ecoli inh 25 | RecBCD conf inactive | Ecoli viability inactive | AddAB counter inactive
CCOC1OC(C(=O)N2CCN(Cc3ccccc3)CC2)=CC(C)C1CCCO (stereo not given)	none (no result: E coli growth-1, AddAB inh, Tat transport, phage Ecoli inh)
CN1CCN(C(=O)/C=C/c2ccccc2)CC1	none
C/C(CC(=O)Nc1ccccn1)=N\NC(=O)c1ccccc1O	phage Ecoli inh 19.3 (no result: E coli growth-2) | RecBCD conf inactive | Ecoli viability inactive | AddAB counter inactive
CCN(CC)c1ccc(C(=C2C=CC(=[N+](CC)CC)C=C2)c2ccccc2)cc1	Tat transport 64, phage Ecoli inh 79 (no result: E coli growth-1, AddAB inh, E coli growth-2) | RecBCD conf 73 | Ecoli viability 80 | AddAB counter 83
O=C(CSc1ccc(-c2ccccn2)nn1)Nc1cccc(F)c1	E coli growth-1 11, phage Ecoli inh 12 | RecBCD conf inactive | Ecoli viability inactive | AddAB counter inactive
Nc1nc(=O)n(C2CCC(CO)O2)cc1F (stereo not given)	phage Ecoli inh 11 (no result: E coli growth-1, AddAB inh, Tat transport, E coli growth-2) | RecBCD conf inactive | Ecoli viability inactive | AddAB counter 31
Fc1ccc(NC(=S)Nc2ccccc2OC(F)F)cc1Cl	phage Ecoli inh 12.5 | RecBCD conf inactive | Ecoli viability inactive | AddAB counter inactive
FC(F)Sc1ccc(NC(=S)NCc2ccccc2)cc1	phage Ecoli inh 12.7 | RecBCD conf inactive | Ecoli viability inactive | AddAB counter inactive
NCC1OC(OC2C(N)CC(N)C(OC3OC(CO)C(O)C(N)C3O)C2O)C(N)CC1O (stereo not given)	none (no result: E coli growth-1, AddAB inh, Tat transport, phage Ecoli inh)
Cc1ccc(C(=O)N2CCCC(CCC(=O)NCc3ccccc3F)C2)cn1 (stereo not given)	none
